# Results: ChEMBL document CHEMBL4513216, “Probing the Open Global Health Chemical Diversity Library for Multistage-Active Starting Points for Next-Generation Antimalarials” (ACS Infect Dis, 2020)
# In all, about 69,000 compounds went through this assay and about 8,600 (12%) showed an effect of 50% or more. Shown is part of a subset that was picked to be rich in strong results.
# Test system: Plasmodium berghei
# Test: Screen against P. berghei liver stage (PbLuc), transformed with Luciferase, at 10uM
# Assay type: functional, HepG2
# Settings: tested at 10 uM
row,Structure (SMILES),INHIBITION
1,CC(NC(=O)NCCn1ccnc1)c1ccc2c(c1)OCCO2 (configuration not stated),31.8%
2,CNC(=O)CN1CCOCC2(C1)CN(C(=O)C(C)C)CCO2 (configuration not stated),-15.7%
3,Cc1ccc(CN2CCCn3c(nc(CN4CCCC4)cc3=O)C2)s1,43.2%
4,CCCc1ccc2oc(C(=O)N3CCN(CCC(N)=O)CC3)c(C)c2c1,18.5%
5,Nc1nc(C2CCN(C(=O)c3cnccn3)CC2)cs1,38.2%
6,Oc1cccc(CN2CCN(C3CCc4ccccc4C3)CC2)c1 (configuration not stated),54.8%
7,Cc1nn(C)c(N(C)C)c1CNC(C)COc1ccc(F)cc1 (configuration not stated),-59.4%
8,Fc1ccc(Cc2cccc(C3CCN(C4CCOCC4)CC3)n2)cc1,72.3%
9,CCN1CCN(C(=O)c2scnc2C)CC1,26.4%
10,COc1cc(-c2n[nH]c(CN)n2)cc(OC)c1OC,-9.21%
11,Cn1ccnc1S(=O)(=O)C(C(=O)N1CCCCC1)c1ccccc1 (configuration not stated),28.1%
12,O=C(NC1CCN(c2ncccn2)CC1)c1sccc1C1CC1,39.7%
13,O=C(NC1CCCC1)N1CC[C@H]2[C@H]1CCN2c1nncs1,26%
14,CCOc1cc(CNC(=O)NC2CC=CC2)ccc1OC(F)F,23.9%
15,CN1CCC(Cc2cc(Nc3ccccn3)ncn2)CC1,-14.1%
16,O=C(CN1CCCC1)N1CCCC(c2cc(=O)n3c(n2)CCCCC3)C1 (configuration not stated),14.7%
17,COc1cccc(CN2CCCC3(CCN(C(=O)[C@H]4CCCO4)C3)C2)c1 (some centres not stated),13.2%
18,N#Cc1cccnc1N1CCC(OCc2ccccc2)CC1,18.9%
19,Cc1nc(CCNC(=O)NC2CCCN(c3ncccn3)C2)cs1 (configuration not stated),8.03%
20,Cc1cnc(NC(C)Cc2cnccn2)nc1N(C)C (configuration not stated),0.705%
21,COc1cccc(CSC=C2Nc3ccccc3S(=O)(=O)N2)c1,27.7%
22,CCn1c(=O)[nH]c2cn(-c3cccc(Cl)c3)c(=O)n21,-35.5%

row,Structure (SMILES),INHIBITION
1,COc1ccc(C(C)Nc2cnn(C)c(=O)c2Cl)cc1OC (configuration not stated),68.9%
2,COCCN1CCO[C@@H]2CN(C(=O)NCc3ccccc3)CC[C@@H]2C1,7.24%
3,CNc1cncc(C2CCN(C(=O)c3cnco3)CC2)n1,8.53%
4,CNc1nnc(CCn2nc(C)c(Br)c2C)s1,7.38%
5,CCc1ncc2c(n1)CN(c1nc(C)ccc1C(=O)O)C2,9.55%
6,O=C(Cc1c(F)cccc1Cl)Nc1cc(N2CCOCC2)ncn1,30.9%
7,O=C(C[S+]([O-])Cc1ccc(Cl)cc1Cl)N1CCc2sccc2C1 (configuration not stated),21.8%
8,c1ccc(OCc2n[nH]c3c2CN(Cc2cccs2)C3)nc1,-0.804%
9,Cc1cc2nc(C(C)C)cc(NCCc3ccncc3)n2n1,34%
10,CC(c1nc(-c2ccccc2)no1)N1CC(n2cccn2)C1 (configuration not stated),-66.5%
11,CN1CCOC(CNCCCOc2ccc(C#N)cc2)C1 (configuration not stated),-89.9%
12,CC1CCC(NCCNC(=O)c2cccs2)CC1 (configuration not stated),5.11%
13,O=C(COc1ccccc1NCc1ccoc1)N1CCOCC1,-5.22%
14,O=C(C[C@@H]1COC[C@H]2CN(CC3CC3)C[C@@H]12)N1CCCCO1,16.9%
15,CCC(=O)N1CCOC(c2cc(Nc3nncs3)cc(C)n2)C1 (configuration not stated),41%
16,CC(C(=O)NCCN1CCCCC1)n1cncn1 (configuration not stated),-5.07%
17,CNC(=O)[C@@H]1C[C@H]2CN(c3ncccn3)C[C@H]2N1C(C)C,24.6%
18,CC(NCCN1CCC(N(C)C)CC1)c1ccc(Cl)s1 (configuration not stated),27.7%
19,N#Cc1ccc(NCC(=O)Nc2ccn(Cc3cccnc3)n2)cc1,41.4%
20,Cc1ccoc1C(=O)N1C[C@@H](N2CCN(C)CC2)[C@H]2OCCC[C@H]21,-26.5%
21,Cn1ccnc1C(=O)N1CCC2(CCN2c2ncccn2)C1 (configuration not stated),71.3%
22,CN1CC(=O)N(c2ccccc2)CC12CCN(Cc1nccs1)C2 (configuration not stated),-35.9%

row,Structure (SMILES),INHIBITION
1,CCOC1CCC2(CCN(C(=O)c3csnn3)CC2)c2ccccc21 (configuration not stated),56.4%
2,CC(=O)c1cccc(NC(=O)NCCCc2nc(C(C)C)no2)c1,-34.8%
3,CCN1CCN(C(=O)CCn2cccc2)CC1,2.69%
4,CN1CC(=O)N(c2ccccc2)CC12CCN(C(=O)c1ccnnc1)C2 (configuration not stated),-7.29%
5,CN(C)[C@H]1CCCCN(C(=O)c2cccc(N3CCS(=O)(=O)CC3)c2)C1,30.9%
6,O=C(NCc1nccn1CCc1ccccc1)NCC1(O)CCC1,-4.15%
7,CCN(CC)c1ncnc2c(C)nn(CC)c12,35.4%
8,CNc1cnc(CC2COCCN(Cc3ccccc3)C2)cn1 (configuration not stated),9.05%
9,CCN(CC)C(=O)CN1CCC2(C=Cc3cc(Cl)c(C)cc3O2)CC1,78.9%
10,CC(C)c1nc(CN(C)C2CCN(CCn3cc(C#N)cn3)C2)no1 (configuration not stated),29.2%
11,Cc1cc(NC(C)c2nncn2C2CCCC2)n2nc(C)cc2n1 (configuration not stated),35.8%
12,Cc1cc(CN2CCc3nc(C)n(C)c(=O)c3CC2)[nH]n1,45.6%
13,CCC(Nc1nc(C2CCCC2)nc2c1cnn2C)c1ccncc1 (configuration not stated),50.8%
14,CCn1c(C)nc2cc(NC(=O)CC3CCCCO3)ccc21 (configuration not stated),27.5375%
15,O=C(O)C1(Oc2cccc(F)c2)CCN(C2CCOCC2)CC1,-15.2%
16,CC(C)OCc1cccc(NC(=O)N(C)Cc2ncnn2C)c1,45.8%
17,Cn1cnc2c1C(COCC1CC1)CN(Cc1ccc3c(c1)OCO3)C2 (configuration not stated),63.5%
18,CNC(=O)c1c(C)cccc1NCC(=O)Nc1cc(C)nn1C,19.1%
19,Cc1nc(CN2CCC(c3nc4ccccc4n3C)CC2)co1,42.3%
20,Cc1cn2nc(N3CCCC3Cn3nc(C)nc3C)sc2n1 (configuration not stated),-39.7%
21,CCCC1(NC(=O)C(c2ccc(F)cc2)N(C)C)CC1 (configuration not stated),53.6%
22,CCCn1ncc(C(=O)N(CCOC)Cc2c(C)nn(CC)c2C)c1C,-89.3%

row,Structure (SMILES),INHIBITION
1,O=C(NCc1cccs1)[C@H]1CC[C@@H]2[C@@H](CCN2Cc2ccoc2)O1,-5.31%
2,O=C(NCc1nnc2ccccn12)N1CCOC(c2cccs2)C1 (configuration not stated),63.5%
3,CC(C)CN1C(=O)C2(CCN(Cc3ccc(F)cc3)C2)c2ccccc21 (configuration not stated),38.2%
4,COc1c(Br)c(C(=O)NC2CC2)nn1C,33.3%
5,CC(C)n1nc(CN2CCCC2=O)c2c1CN(C(=O)c1ccco1)C2,39.5%
6,Cc1cccc(CC2CCCN(C(=O)Cc3csc(C)n3)C2)n1 (configuration not stated),-8.12%
7,Cc1cccc(C(=O)N2CCc3c(CN(C)C)nn(C)c3C2)n1,38.3%
8,NC(=O)c1cc(NC(=O)N2CCOCC2)ccc1F,33.5%
9,Cc1ccc(OCC(O)CN2CCC(Cn3cc(C)cn3)CC2)cc1 (configuration not stated),33.3%
10,Cc1ccc(OCCn2cnc3oc(C)c(C(=O)O)c3c2=O)cc1,-1.04%
11,CC(C)OCCC(=O)NCCc1csc(N2CCCC2)n1,48.3%
12,CN(CC(=O)N(C)C1CC1)C1CCN(c2ccc(Cl)cc2)CC1,29%
13,CN(Cc1ccccc1)C1(C(=O)O)Cc2ccccc2C1,26.1%
14,COc1cnc(CSc2nnc(C)s2)cc1OCC(N)=O,34.2%
15,CNC(=O)CNC1CC2(CCN(c3ncccn3)CC2)c2ccccc21 (configuration not stated),2.4%
16,CCCNC(=O)CCNc1cncc(-n2nc(C)cc2C)n1,-2.03%
17,Cc1cn2c(n1)C(CNCC1=Cc3cc(Cl)ccc3OC1)CCC2 (configuration not stated),90.2%
18,Cc1cc(NC(=O)C(C)N2CCN(c3ccc(C#N)cc3F)CC2)no1 (configuration not stated),55%
19,Cc1cnn(CCC(=O)N2CCCN(c3nc(C)cs3)CC2)c1,17.4%
20,COC(=O)c1ccc(S(=O)(=O)N2CCC(Oc3cccnn3)CC2)cc1,26.6%
21,Cc1nnc(C(C)Nc2cccc(COCCc3ccccc3)c2)o1 (configuration not stated),19.7%
22,Cc1c(CN2CCC(C(=O)O)(n3ccnc3)CC2)oc2ccccc12,15.1%

row,Structure (SMILES),INHIBITION
1,Cc1ccn(-c2ccccc2NCc2scnc2C)n1,58.3%
2,O=C(c1ccoc1)N1CCOC2(COCCN(CC3CC3)C2)C1 (configuration not stated),71.3%
3,Cc1ncc2c(n1)CN(C(C(N)=O)c1ccccc1)CC2 (configuration not stated),-40.4%
4,Clc1cccc(CNC2CCN(CCc3ccncc3)CC2)c1,52.9%
5,CC(NC(=O)c1ccc(=O)n(C)c1)c1ccccc1-n1cccn1 (configuration not stated),53.8%
6,Cc1c(C(C)NCC2CCCC2)cnn1-c1ccc(F)cc1F (configuration not stated),62.9%
7,COCCCC1CCCN(C(=O)CCc2csc(N)n2)C1 (configuration not stated),35.8%
8,CCOCC(=O)N1CCCC2(CCN(c3ccccc3)C2=O)C1 (configuration not stated),33.4%
9,Cc1nc(Nc2nnc(C)s2)cc(C2CCCN2C)n1 (configuration not stated),21.6%
10,COC(=O)c1cc(C2CC2)nc2c(Cl)cnn12,20.9%
11,CN(C)C(=O)[C@H]1C[C@@H]2CCN(C3CCOCC3)C[C@@H]2O1,-0.371%
12,Cn1nnc2c1C(COCc1ccccn1)CN(C(=O)c1ccsc1)C2 (configuration not stated),1.9%
13,Cc1cc(-c2cnc(N3CCOCC3)nc2-c2cccnc2C)on1,-2.11%
14,Cc1ccc(CN2C[C@H](OCCN(C)C)[C@H]3COC[C@H]32)o1,14.6%
15,Cn1cccc1C(=O)N1CCN(Cc2cccnc2)c2ncccc2C1,10.5%
16,O=C1CN(Cc2cnc3c(-c4ccccc4)cnn3c2)CCCN1,75.1%
17,CC(C)c1sc(Br)nc1C(=O)NCc1ccco1,-7.81%
18,Cc1ccc(N2CCCN(C(=O)c3cccc4c3ccn4C)CC2)nn1,38.5%
19,O=c1[nH]cccc1-c1nccc(C2(c3ccccc3Cl)CCNCC2)n1,33%
